# Results filed as inconclusive are left out. A call without a number means that no potency is given here. Active and inactive are the calls of the source. Calls follow the shape of the dose curve; as a rule, active = well fitted curve in the direction sought with a large enough effect; inconclusive = small, poorly fitted or top-dose-only effect, or another doubt; inactive = no such curve, though single readings can be large; an effect the other way counts as inactive or inconclusive.
# Key:
# [1] = target: Calcium and integrin-binding protein 1 (Homo sapiens) (UniProt Q99828); test: Primary qHTS for Identification of Calcium Integrin Binding Protein 1 (CIB1) Competitor (AID 1508620);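 also: GST tagged CIB1 binding a fluorescein labelled alphaIIb integrin peptide tracer; top concentration of the series differs between compounds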
# How it was run: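 Fluorescence polarization competition: CIB1-GST (1 uM final) preincubated with compound 15 min at room temperature, then FITC-labeled alphaIIb peptide (100 nM final) added for another 15 min. Polarization read at Ex 480/Em 540.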
# [2] = qHTS to identify inhibitors of the type 1 interferon - major histocompatibility complex class I in skeletal muscle: primary screen against the NCATS Mechanism Interrogation Plate v5.0 (MIPE) Libary (AID 1347411); also: nearly all actives have a fitted effect of over 65% in size; also: potency is read from the fitted curve at half-maximal effect
# How it was run: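 HLA-B HiBit myoblasts, dexamethasone-free medium + 4 ng/ml IFN-b, 24 h compound, 11-pt 1:3 from 46 uM final. Readout: Nano-Glo HiBiT lytic luminescence after 10 min lysis, RT.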
# [3] = target: Calcium and integrin-binding protein 1 (Homo sapiens) (UniProt Q99828); test: Confirmatory qHTS for Identification of Calcium Integrin Binding Protein 1 (CIB1) Competitor (AID 1508617); also: nearly all actives have a fitted effect of over 65% in size
# How it was run: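 Binding competition between test compounds and fluorescent alphaIIb peptide for 1 uM CIB1-GST is monitored by FP at 480/540 nm. Final compound range is up to 114 uM; unlabeled peptide serves as reference competitor.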
# Chain of Calcium and integrin-binding protein 1 (Homo sapiens) (Q99828 whole entry, looked up): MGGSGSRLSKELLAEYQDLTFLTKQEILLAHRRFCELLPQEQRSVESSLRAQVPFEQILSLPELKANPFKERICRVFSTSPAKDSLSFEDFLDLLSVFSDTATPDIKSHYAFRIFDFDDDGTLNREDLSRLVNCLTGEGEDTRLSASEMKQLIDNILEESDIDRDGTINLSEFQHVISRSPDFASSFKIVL
smiles,measurement,setting,value
CC(C)(OC1OC(CO)C(O)C(O)C1O)C1CCC(O)(CO)C2CC(O)C(C)(O)C2C1 (centres undefined),Potency,[1],inactive
CC(=O)OCC1=C[C@H](O)[C@@H]2C(C(=O)O)=CO[C@@H](O[C@@H]3O[C@H](CO)[C@@H](O)[C@H](O)[C@H]3O)[C@H]12,Potency,[1],inactive
C=C1CC[C@@H]2[C@](C)(CO)[C@H](O)CC[C@@]2(C)[C@@H]1C/C=C1/C(=O)OC[C@H]1O,Potency,[2],11.7 µM (active)
O=C(NC[C@H](O)CN1CCc2ccccc2C1)c1cc(NC2COC2)ncn1,Potency,[2],inactive
same,Potency,[1],inactive
C=C1[C@H]2[C@H](O[C@@H]3O[C@H](COC(=O)/C=C/c4cc(OC)c(O)c(OC)c4)[C@@H](O)[C@H](O)[C@H]3O)OC=C(C(=O)O)[C@H]2C[C@@H]1O,Potency,[1],inactive
CC(=O)c1c(O)cc2c(c1C)C(=O)CC(O)C2 (centres undefined),Potency,[3],inactive
Oc1ccc([C@H]2COc3cc(O)ccc3C2)cc1,Potency,[1],inactive
C=C1CCC(OC(C)=O)C2(C)CC3(O)OC(=O)C(C)=C3CC12 (centres undefined),Potency,[1],inactive
CC1(C)O[C@]23C[C@H]1C[C@H](OC(=O)c1ccoc1)[C@]2(C)[C@@H](OC(=O)c1ccoc1)CCC3(C)O (some centres undefined),Potency,[1],inactive
C/C=C1/[C@H](O[C@@H]2O[C@H](CO)[C@@H](O)[C@H](O)[C@H]2O)OC=C(C(=O)OC)[C@H]1CC(=O)O[C@@H]1O[C@H](CO)[C@@H](O)[C@H](O)[C@H]1O,Potency,[1],inactive
COc1cc(C(=O)OC[C@H]2O[C@H](O[C@@]3(CO)O[C@@H](CO)[C@H](O)[C@H]3O)[C@H](O)[C@@H](O)[C@@H]2O)ccc1O,Potency,[1],inactive
CCN(c1cc(C#CCN2CCOCC2)cc(C(=O)NCc2c(C)cc(C)[nH]c2=O)c1C)C1CCC(N(C)CCOC)CC1 (centres undefined),Potency,[2],inactive
same,Potency,[1],inactive
